Screening data deposited in PubChem by National Center for Advancing Translational Sciences (NCATS).
ELG1 repair inh = blocks ELG1-dependent DNA repair in HEK293T cells; HEK293T ELG1-luciferase reporter, luminescence, 16 h; DNA damage induced by 5-fluorouridine; Potency, µM (doses to about 46.1 µM), usual class: inhibitors; 330,000 tested, 2.3% active; AID 504467; further: nearly all actives have a fitted effect of over 55% in size
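Step one: seed 2,000 cells per well. Step two: pin-transfer compound or DMSO alongside 5-fluorouridine. Step three: incubate 16 hr, 37 °C, 5% CO2. Step four: add ONE-Glo, wait 30 min, read luminescence.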
VP16 counter = inhibits Gal4-VP16 luciferase reporter, ROR gamma counter-screen | Potency, µM (doses to about 53.6 µM), most hits filed as inhibitors | AID 2546 | Drosophila S2 Gal4-VP16 UAS-luciferase, luminescence, 20 h | 310,000 tested, 3.5% active;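 further: Gal4-VP16 expression switched on by copper sulfate through the metallothionein promoter; nearly all actives have a fitted effect of over 50% in size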
BRCA1 expr act = BRCA1 expression activation; MCF7-BRCA1-FFLuc reporter, luminescence, 48 h; response scale: scaled: vehicle 0%, 10 µM genistein 100%; Potency, µM (top dose mostly 46.1 µM), usual class: activators; 380,000 tested, 1.1% active; further: nearly all actives have a fitted effect of over 80% in size
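Cells: MCF7-BRCA1-FFLuc, 2000/well. Exposure: 48 h, 37 °C, 5% CO2. Read: luminescence, 15 min post-substrate. Controls: genistein 10 microM (maximal activation), DMSO (neutral).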
Giardia kill = kills Giardia lamblia | activity change, % at 7.66 µM, hits read low | Giardia lamblia trophozoite viability | 340,000 tested, 0.15% active | AID 540267; in the data active means activity change below about -80%; inconclusive means between about -30% and that limit;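 further: parasites exposed to compound for two days anaerobically before the ATP read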
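Luminescence from cellular ATP indicates surviving trophozoites (100 cells/well) following 48 hrs anaerobic compound treatment at 37 deg C; signal develops 15-30 min at room temperature.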
p53 reactivator = re-activators of mutant p53; H1299 p53-A138V BP100-luciferase reporter, luminescence, 24 h; Potency, µM (top dose mostly 92.2 µM), most hits filed as activators; 320,000 tested, 0.063% active; further: nearly all actives have a fitted effect of over 45% in size
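p53-null H1299 cells stably carrying temperature-sensitive p53-A138V and a BP100-luciferase reporter were pinned with compounds (4-point, 1:5 series) and held 24 hrs at 37 deg C. Luminescence was read 10 min after detection reagent.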
RORg inh = blocks mouse ROR gamma transcriptional activity; Drosophila S2 Gal4-RORgamma UAS-luciferase reporter, 20 h; P51450; 310,000 tested, 5.4% active; AID 2551; Potency, µM (doses to about 53.6 µM), hits mostly inhibitors; further: nearly all actives have a fitted effect of over 60% in size
Target sequence (P51450 whole entry, looked up, the tested form may be a part): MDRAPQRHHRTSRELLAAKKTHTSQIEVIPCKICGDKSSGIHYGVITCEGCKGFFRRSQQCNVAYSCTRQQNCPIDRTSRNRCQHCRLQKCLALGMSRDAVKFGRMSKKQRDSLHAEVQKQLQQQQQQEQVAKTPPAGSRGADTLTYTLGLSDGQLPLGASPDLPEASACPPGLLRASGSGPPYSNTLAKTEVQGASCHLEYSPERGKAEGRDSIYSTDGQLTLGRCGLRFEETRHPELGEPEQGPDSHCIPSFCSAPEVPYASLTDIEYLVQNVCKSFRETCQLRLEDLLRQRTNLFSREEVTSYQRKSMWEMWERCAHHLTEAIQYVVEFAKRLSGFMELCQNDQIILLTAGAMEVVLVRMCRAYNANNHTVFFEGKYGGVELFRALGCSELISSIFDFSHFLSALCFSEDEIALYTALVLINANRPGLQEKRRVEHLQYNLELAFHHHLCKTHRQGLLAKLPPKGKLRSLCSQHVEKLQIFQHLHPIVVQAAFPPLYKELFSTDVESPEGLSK
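Luminescence from a UAS-regulated Photinus luciferase reporter in stably transfected Drosophila Schneider cells is measured; decreased signal marks ROR gamma inhibition. Fusion expression is induced by 700 uM copper sulfate for 20 hr.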
Numbers stand for hits; – = inactive; ? = inconclusive; · = not tested or not shown; [ ] = remark or other dose. Hits are enriched below; roughly 7.6% of the tested compounds scored in any of these assays. Unless noted, the call rests on the fitted dose curve; in most records, active means well fitted curve in the direction sought with a large enough effect; inconclusive means small, poorly fitted or top-dose-only effect, or another doubt; inactive means no such curve, though single readings can be large; an effect the other way counts as inactive or inconclusive.

SMILES | ELG1 repair inh | VP16 counter | BRCA1 expr act | Giardia kill | p53 reactivator | RORg inh
O=C(/C=C/c1ccc(F)cc1)NC(=S)N1CCN(c2ccccn2)CC1 | – | 20µM | ? | – | – | 2.5µM
Cc1ccc(C)c(C(=O)COC(=O)C(C)N2C(=O)C3C4CCC(C4)C3C2=O)c1 (stereo not given) | – | – | – | – | – | –
C/C(Cl)=C\Cn1c(O)c(N=NC(N)=S)c2ccccc21 | – | 5.01µM | – | – | – | 3.55µM
CN(Cc1ccccn1)Cc1cn(Cc2ccccc2)nc1-c1ccc2c(c1)OCO2 | ? | – | – | – | – | –
COc1ccc2c(C)nc(Nc3nc(C)c(C)c(=O)[nH]3)nc2c1 | ? | 2.82µM | – | – | ? | 5.01µM
CC(=O)c1c(C)[nH]c(C(=O)CSc2nnc(-c3ccco3)n2Cc2ccccc2)c1C | ? | – | – | – | – | ?
CCCCn1c(CCC)nc([N+](=O)[O-])c1Sc1ccc(Cl)cn1 | ? | 10µM | – | – | – | ?
COc1ccc(C(=O)NC(=S)Nc2ccc3c4c(cccc24)CC3)cc1OC | – | ? | – | – | – | 7.94µM
O=C(NC1=NCCS1)c1ccc(Cl)c(Cl)c1 | ? | ? | ? | – | – | 11µM
Cc1cc(C)c(S(=O)(=O)N2CCCOC2CNC(=O)C(=O)NCc2cccnc2)c(C)c1 (stereo not given) | – | – | – | – | – | –
O=C1CCC(C(=O)OC(C(=O)c2c[nH]c3ccccc23)c2ccccc2)=NN1 (stereo not given) | ? | 7.1µM | – | – | – | –[10 µM]
CCCCN(C)C(=O)C(Cc1ccccc1)NS(=O)(=O)c1ccc2c(c1)c(=O)n(C)c(=O)n2C (stereo not given) | 14.6µM | – | – | – | – | –
CCc1nc2c(OCCn3cccc3)cccn2c1N(C)C(=O)c1cccs1 | · | · | – | · | · | ·
COc1cccc(NC(=S)N2CCN(c3ccc([N+](=O)[O-])cc3)CC2)c1 | – | – | – | – | – | –
O=[N+]([O-])c1cc(Cl)cc(/C=N\Nc2ccccn2)c1O | ? | 1.1µM | – | – | – | 0.56µM
COc1cccc(-c2nn(-c3ccccc3)cc2C(=O)OCC(=O)Nc2ncc(Cl)cc2Cl)c1 | 21µM | – | – | – | – | ?
CC(C)(C)OC(=O)N[C@@H](/C=C/c1ccccc1)C(=O)OC(C)(C)C | – | · | – | – | – | ·
COc1cccc(NC(=S)NC(=O)/C=C/c2ccc(F)cc2)c1 | – | ? | – | – | – | 7.1µM
Cc1ccc(S(=O)(=O)NC(C)(C)CSc2nnc(Nc3ccccc3)s2)cc1 | 23µM | – | – | – | – | ?
COc1cc(CNC(=O)c2cnccn2)cc(OC)c1 | · | · | – | – | · | ·
O=C(CC1CCCCC1)Nc1nc2ccccc2s1 | ? | – | ? | – | ? | –
O=C(COC(=O)c1ccc[nH]c1=O)NCC1CCCO1 (stereo not given) | – | – | – | – | – | –
COc1ccc(C(=O)NC(=S)Nc2ccccc2N2CCCCC2)cc1[N+](=O)[O-] | – | 1µM | – | – | – | ?
O=C(/C=C/c1cccs1)NNC(=O)c1cccc([N+](=O)[O-])c1 | ? | · | – | – | – | ·
COc1cccc(C2C=C(c3ccc(OC)cc3OC)Nc3nnnn32)c1 (stereo not given) | 18.4µM | – | – | – | – | –
SMILES | ELG1 repair inh | VP16 counter | BRCA1 expr act | Giardia kill | p53 reactivator | RORg inh
COc1ccc2c(c1)c(CC(=O)NCc1cc([N+](=O)[O-])ccc1O)c(C)n2C(=O)c1ccc(Cl)cc1 | ? | ? | – | – | – | ?
Cc1ccc(NC(=S)NC(=O)c2sc3ccccc3c2Cl)c(C(=O)O)c1 | ? | ? | · | · | – | 7.1µM
O=[N+]([O-])c1ccc(-n2nnnc2-c2ccccc2)cc1 | – | – | – | – | – | –
Cc1cccc(-n2nc([N+](=O)[O-])c(N3CCN(C(=O)c4ccco4)CC3)[n+]2[O-])c1 | – | – | – | ? | – | –
CCn1c(C)[n+](CC)c2ccc(S(=O)(=O)NC)cc21 | – | – | – | – | – | –
O=C(/C(=C\c1ccccc1)c1nc2ccccc2[nH]1)c1ccc(Cl)cc1 | ? | ? | – | – | ? | ?
COc1ccc(S(=O)(=O)Nc2cc(SCC(=O)O)c(O)c3ccccc23)cc1 | 16µM | – | – | – | – | ?
C[C@H](NC(=O)c1nc[nH]c1C(=O)N[C@@H](C)C(=O)OC(C)(C)C)C(=O)OCc1ccccc1 | – | ? | – | – | · | ?
NC(=S)Nc1cccc2cc3ccccc3cc12 | – | – | – | – | ? | 13µM
